Laboratory results published in PubChem BioAssay AID1159580 (chemical genetic matrix, 2015).
Among all 5,500 compounds or so, about 2,000 (36%) were called active. Another 18% or so got no clear call; they are omitted. No stated cut-off is given here; in the data, active means normalized growth mostly below about 0.91 (no sharp cut-off); inconclusive means no clear call, values can overlap the other calls; inactive means mostly above about 0.92. Some of the results follow.

Assay: chemical genetic growth profiling, strain panel (AID 1159580);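 further: tested at 20 µM; growth read once vehicle control cultures reached saturation at 30 °C; 1 = growth at the plate median or of vehicle wells; lower values mean less growth of the strain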
Conditions: growth OD

Measured: normalized growth

CNC(=O)O/N=C(\C)SC
inactive: S. cerevisiae deletion strains, locus YJR075W, strain HOC1, active compounds read low 0.99 | S. cerevisiae deletion strains, locus YKL009W, strain mrt4, active compounds read low 1.02 | S. cerevisiae deletion strains, locus YKL068W, active compounds read low 0.986 | S. cerevisiae deletion strains, locus YKL085W, strain MDH1 (second series), active compounds read low 0.985 | S. cerevisiae deletion strains, locus YKL085W, strain MDH1, active compounds read low 0.985 | S. cerevisiae deletion strains, locus YKL160W, strain elf1, active compounds read low 1 | S. cerevisiae deletion strains, locus YKL190W, strain CNB1, active compounds read low 1 | S. cerevisiae deletion strains, locus YKR001C, strain vps1, active compounds read low 0.999 | S. cerevisiae deletion strains, locus YKR026C, strain gcn3, active compounds read low 0.999 | S. cerevisiae deletion strains, locus YKR091W, strain srl3, active compounds read low 1 | S. cerevisiae deletion strains, locus YLL001W, strain dnm1, active compounds read low 1 | S. cerevisiae deletion strains, locus YLL026W, active compounds read low 1 | S. cerevisiae deletion strains, locus YLL041C, strain sdh2, active compounds read low 0.999 | S. cerevisiae deletion strains, locus YLR027C, strain aat2, active compounds read low 0.987 | S. cerevisiae deletion strains, locus YLR039C, strain RIC1, active compounds read low 1.01 | S. cerevisiae deletion strains, locus YLR058C, strain SHM2, active compounds read low 1.01 | S. cerevisiae deletion strains, locus YLR102C, strain apc9, active compounds read low 0.99 | S. cerevisiae deletion strains, locus YLR113W, strain HOG1, active compounds read low 1.01 | S. cerevisiae deletion strains, locus YLR221C, strain rsa3, active compounds read low 1 | S. cerevisiae deletion strains, locus YLR258W, strain gsy2, active compounds read low 0.994 | S. cerevisiae deletion strains, locus YLR262C, strain YPT6 (second series), active compounds read low 1.03 | S. cerevisiae deletion strains, locus YLR262C, strain YPT6, active compounds read low 1.05 | S. cerevisiae deletion strains, locus YLR268W, strain sec22, active compounds read low 0.994 | S. cerevisiae deletion strains, locus YLR320W, strain mms22, active compounds read low 0.995 | S. cerevisiae deletion strains, locus YLR330W, strain CHS5, active compounds read low 1.01 | S. cerevisiae deletion strains, locus YLR342W, strain FKS1 (second series), active compounds read low 1.02 | S. cerevisiae deletion strains, locus YLR342W, strain FKS1, active compounds read low 0.997 | S. cerevisiae deletion strains, locus YLR357W, strain rsc2, active compounds read low 0.983 | S. cerevisiae deletion strains, locus YLR370C, strain arc18, active compounds read low 1 | S. cerevisiae deletion strains, locus YLR371W, strain rom2, active compounds read low 0.98 | S. cerevisiae deletion strains, locus YLR384C, strain iki3, active compounds read low 1 | S. cerevisiae deletion strains, locus YLR418C, strain cdc73, active compounds read low 1.01 | S. cerevisiae deletion strains, locus YML016C, strain PPZ1, active compounds read low 1.01 | S. cerevisiae deletion strains, locus YML032C, strain rad52, active compounds read low 0.981 | S. cerevisiae deletion strains, locus YML120C, strain ndi1, active compounds read low 1.01 | S. cerevisiae deletion strains, locus YML124C, strain tub3, active compounds read low 0.978 | S. cerevisiae deletion strains, locus YMR058W, strain fet3, active compounds read low 1 | S. cerevisiae deletion strains, locus YMR078C, strain ctf18, active compounds read low 0.985 | S. cerevisiae deletion strains, locus YMR125W, strain sto1, active compounds read low 0.999 | S. cerevisiae deletion strains, locus YMR129W, active compounds read low 0.999 | S. cerevisiae deletion strains, locus YMR205C, strain PFK2, active compounds read low 1.01 | S. cerevisiae deletion strains, locus YMR223W, strain ubp8, active compounds read low 0.991 | S. cerevisiae deletion strains, locus YMR231W, strain pep5, active compounds read low 0.982 | S. cerevisiae deletion strains, locus YMR263W, strain SAP30, active compounds read low 1.02 | S. cerevisiae deletion strains, locus YMR307W, strain GAS1, active compounds read low 1.02 | S. cerevisiae deletion strains, locus YNL067W, strain RPL9B, active compounds read low 1.01 | S. cerevisiae deletion strains, locus YNL071W, strain lat1, active compounds read low 1.01 | S. cerevisiae deletion strains, locus YNL128W, strain TEP1, active compounds read low 1.01 | S. cerevisiae deletion strains, locus YNL153C, strain GIM3, active compounds read low 0.996 | S. cerevisiae deletion strains, locus YNL183C, strain NPR1, active compounds read low 0.997 | S. cerevisiae deletion strains, locus YNL209W, strain ssb2, active compounds read low 0.996 | S. cerevisiae deletion strains, locus YNL233W, strain BNI4, active compounds read low 1.03 | S. cerevisiae deletion strains, locus YNL248C, strain rpa49, active compounds read low 1 | S. cerevisiae deletion strains, locus YNL250W, strain rad50, active compounds read low 0.974 | S. cerevisiae deletion strains, locus YNL271C, strain bni1, active compounds read low 0.991 | S. cerevisiae deletion strains, locus YNL298W, strain CLA4, active compounds read low 0.988 | S. cerevisiae deletion strains, locus YNL307C, strain MCK1, active compounds read low 0.981 | S. cerevisiae deletion strains, locus YNL322C, strain KRE1 (second series), active compounds read low 0.995 | S. cerevisiae deletion strains, locus YNL322C, strain KRE1, active compounds read low 1.01 | S. cerevisiae deletion strains, locus YNR049C, strain mso1, active compounds read low 0.998 | S. cerevisiae deletion strains, locus YNR052C, strain pop2, active compounds read low 0.988 | S. cerevisiae deletion strains, locus YOL006C, strain TOP1, active compounds read low 1.07 | S. cerevisiae deletion strains, locus YOL012C, strain htz1 0.858 | S. cerevisiae deletion strains, locus YOL147C, strain pex11, active compounds read low 0.976 | S. cerevisiae deletion strains, locus YOR001W, strain rrp6, active compounds read low 0.989 | S. cerevisiae deletion strains, locus YOR061W, strain CKA2, active compounds read low 1.01 | S. cerevisiae deletion strains, locus YOR069W, strain VPS5, active compounds read low 1 | S. cerevisiae deletion strains, locus YOR070C, strain gyp1, active compounds read low 0.995 | S. cerevisiae deletion strains, locus YOR080W, strain dia2, active compounds read low 0.996 | S. cerevisiae deletion strains, locus YOR083W, strain WHI5, active compounds read low 1 | S. cerevisiae deletion strains, locus YOR106W, strain vam3, active compounds read low 1.01 | S. cerevisiae deletion strains, locus YOR136W, strain idh2, active compounds read low 0.978 | S. cerevisiae deletion strains, locus YOR144C, strain elg1, active compounds read low 0.977 | S. cerevisiae deletion strains, locus YOR184W, strain ser1, active compounds read low 0.993 | S. cerevisiae deletion strains, locus YOR231W, strain MKK1, active compounds read low 1.05 | S. cerevisiae deletion strains, locus YOR265W, strain rbl2, active compounds read low 1.02 | S. cerevisiae deletion strains, locus YOR270C, strain vph1, active compounds read low 1.02 | S. cerevisiae deletion strains, locus YOR290C, strain snf2, active compounds read low 0.981 | S. cerevisiae deletion strains, locus YOR316C, strain cot1, active compounds read low 0.983 | S. cerevisiae deletion strains, locus YPL051W, strain arl3, active compounds read low 1.02 | S. cerevisiae deletion strains, locus YPL055C, strain LGE1, active compounds read low 1.03 | S. cerevisiae deletion strains, locus YPL078C, strain atp4, active compounds read low 0.997 | S. cerevisiae deletion strains, locus YPL106C, strain sse1, active compounds read low 0.982 | S. cerevisiae deletion strains, locus YPL240C, strain hsp82, active compounds read low 0.998 | S. cerevisiae deletion strains, locus YPL241C, strain CIN2, active compounds read low 1 | S. cerevisiae deletion strains, locus YPL256C, strain CLN2, active compounds read low 1.05 | S. cerevisiae deletion strains, locus YPR119W, strain clb2, active compounds read low 0.985 | S. cerevisiae deletion strains, locus YPR141C, strain kar3, active compounds read low 0.989 | S. cerevisiae deletion strains, locus YPR163C, strain tif3, active compounds read low 0.976 | S. cerevisiae deletion strains, locus YPR167C, strain met16, active compounds read low 0.986 | S. cerevisiae deletion strains, strain wtn01, active compounds read low 0.997 | S. cerevisiae strains, strain wild type, active compounds read low 1
